A short description of assay [1]: antimalarial activity against Dd2 strain (AID 2302;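 active = growth inhibition above 50% at the single 2 µM test dose, taken to imply half-maximal potency below 2 µM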;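 note: 0% = DMSO untreated growth and 100% = chloroquine plus artemisinin killed control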). The note with it: P. falciparum Dd2 in RBCs, LDH growth readout, 72 h; at 2 µM; active compounds read high.
For assay [2], the target named is L-lactate dehydrogenase (Plasmodium falciparum (isolate CDC / Honduras)) (UniProt Q27743). Description: PfLDH activity inhibition – cell lysate, 3D7 strain, counter-screen for P. falciparum growth inhibition project (AID 2304).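 Note: 0% = vehicle and 100% = reference inhibitor.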 The note with it: P. falciparum 3D7 crude extract, LDH APAD/NBT absorbance; at 2 µM; active compounds read high.
Chain of L-lactate dehydrogenase (Plasmodium falciparum (isolate CDC / Honduras)) (Q27743 whole entry, looked up): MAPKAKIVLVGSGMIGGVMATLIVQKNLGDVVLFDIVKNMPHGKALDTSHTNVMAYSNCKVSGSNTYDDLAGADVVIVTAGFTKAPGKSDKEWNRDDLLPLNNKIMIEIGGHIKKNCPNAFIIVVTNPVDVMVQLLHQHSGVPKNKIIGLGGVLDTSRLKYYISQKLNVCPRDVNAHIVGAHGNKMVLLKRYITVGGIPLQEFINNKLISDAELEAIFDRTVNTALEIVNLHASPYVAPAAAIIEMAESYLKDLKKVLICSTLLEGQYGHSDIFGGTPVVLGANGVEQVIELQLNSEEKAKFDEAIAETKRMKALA
The nature of assay [3]: inhibition of 3D7 malaria parasite growth – strain 3D7 (AID 2306).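 Note: 0% = DMSO wells and 100% = chloroquine plus artemisinin control wells.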 The note with it: P. falciparum 3D7 erythrocytic growth, LDH absorbance, 72 h; at 2 µM; active compounds read high.
The target of assay [4] is Calcium-dependent protein kinase 1 (Plasmodium falciparum (isolate 3D7)) (UniProt P62344). Description: PfCDPK1 kinase inhibitors, biochemical, TCAMS library (AID 1159585; cut-off not given, nearly all actives have IC50 up to about 0.98 µM;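 note: inhibitors leave more ATP so luminescence rises with inhibition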). The note with it: recombinant PfCDPK1, Kinase-Glo ATP depletion luminescence. (Kinase-Glo measures the ATP left after a reaction by luminescence.)
Chain of Calcium-dependent protein kinase 1 (Plasmodium falciparum (isolate 3D7)) (P62344 whole entry, looked up): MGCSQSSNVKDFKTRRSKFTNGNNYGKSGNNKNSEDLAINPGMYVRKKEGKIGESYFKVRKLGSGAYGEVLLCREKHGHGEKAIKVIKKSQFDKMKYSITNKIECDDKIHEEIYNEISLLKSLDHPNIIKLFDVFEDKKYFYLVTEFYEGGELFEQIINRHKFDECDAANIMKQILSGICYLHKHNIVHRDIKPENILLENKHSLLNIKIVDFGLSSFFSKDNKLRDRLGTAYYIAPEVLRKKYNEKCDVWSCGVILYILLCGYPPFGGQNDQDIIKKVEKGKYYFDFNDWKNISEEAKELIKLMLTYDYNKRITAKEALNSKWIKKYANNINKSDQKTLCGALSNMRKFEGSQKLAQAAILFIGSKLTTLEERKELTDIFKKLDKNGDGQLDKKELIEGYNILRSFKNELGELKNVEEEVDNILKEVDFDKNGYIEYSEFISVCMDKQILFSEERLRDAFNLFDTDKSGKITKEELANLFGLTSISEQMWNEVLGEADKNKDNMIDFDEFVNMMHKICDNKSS
In assay [5] the target is Plasmodium falciparum protein kinase 6 (PK6, PF3D7_1337100) (UniProt Q8IDW1). Description: PfPK6 kinase inhibitors, biochemical, TCAMS library (AID 1159586). The note with it: recombinant PfPK6, Kinase-Glo ATP depletion luminescence.
Chain of Plasmodium falciparum protein kinase 6 (PK6, PF3D7_1337100) (Q8IDW1 1-305): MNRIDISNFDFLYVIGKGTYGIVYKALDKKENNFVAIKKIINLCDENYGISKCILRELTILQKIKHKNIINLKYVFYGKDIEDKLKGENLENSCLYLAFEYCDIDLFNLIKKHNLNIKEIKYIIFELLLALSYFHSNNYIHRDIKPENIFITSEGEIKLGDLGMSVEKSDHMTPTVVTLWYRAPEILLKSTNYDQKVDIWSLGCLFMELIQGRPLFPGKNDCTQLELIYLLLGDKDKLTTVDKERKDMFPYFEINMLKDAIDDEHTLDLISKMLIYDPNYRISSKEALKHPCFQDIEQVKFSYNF
Assay [6] deals with Protein kinase 7 (PK7), Plasmodium falciparum 3D7 (PF3D7_0213400) (UniProt Q7YTF7). Description: inhibition of Plasmodium PK7 catalytic activity – biochemical, TCAMS antimalarial set, Kinase-Glo luminescence (AID 1159587). The note with it: recombinant PfPK7, Kinase-Glo ATP depletion luminescence.
Chain of Protein kinase 7 (PK7), Plasmodium falciparum 3D7 (PF3D7_0213400) (Q7YTF7 1-343): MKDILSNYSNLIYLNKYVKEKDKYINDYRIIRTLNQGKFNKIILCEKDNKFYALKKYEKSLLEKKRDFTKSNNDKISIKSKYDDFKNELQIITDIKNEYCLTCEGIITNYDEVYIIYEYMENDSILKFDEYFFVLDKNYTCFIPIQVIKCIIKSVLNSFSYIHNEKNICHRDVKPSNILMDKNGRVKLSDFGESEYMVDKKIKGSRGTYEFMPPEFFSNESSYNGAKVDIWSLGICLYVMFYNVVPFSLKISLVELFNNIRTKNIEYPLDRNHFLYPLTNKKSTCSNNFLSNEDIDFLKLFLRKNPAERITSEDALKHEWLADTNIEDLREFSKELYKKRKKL
Assay [7] has as its target Calcium-dependent protein kinase 4 (Plasmodium falciparum (isolate 3D7)) (UniProt Q8IBS5). Description: PfCDPK4 kinase inhibitors, biochemical, TCAMS library (AID 1159588; cut-off not given, nearly all actives have IC50 up to about 0.91 µM). The note with it: recombinant PfCDPK4, Kinase-Glo ATP depletion luminescence.
Assay [8] can be described thus: human hepatoma cell viability loss – ATP luminescence, cytotoxicity control for P. falciparum antimalarial project, primary screen (AID 2303;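 active = inhibition above 50%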;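 note: 0% = DMSO wells and 100% = digitonin-killed cells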). The note with it: HepG2 viability, 24-48 h, at 10 µM, active compounds read high.

SMILES strings stand for the structures. Values without a mark were called inactive. For some assays here: Entries with a potency or affinity are not part of this list. The source made the active and inactive calls. Unless noted, the rule behind the calls is not given here.

Chain of Calcium-dependent protein kinase 4 (Plasmodium falciparum (isolate 3D7)) (Q8IBS5 whole entry, looked up): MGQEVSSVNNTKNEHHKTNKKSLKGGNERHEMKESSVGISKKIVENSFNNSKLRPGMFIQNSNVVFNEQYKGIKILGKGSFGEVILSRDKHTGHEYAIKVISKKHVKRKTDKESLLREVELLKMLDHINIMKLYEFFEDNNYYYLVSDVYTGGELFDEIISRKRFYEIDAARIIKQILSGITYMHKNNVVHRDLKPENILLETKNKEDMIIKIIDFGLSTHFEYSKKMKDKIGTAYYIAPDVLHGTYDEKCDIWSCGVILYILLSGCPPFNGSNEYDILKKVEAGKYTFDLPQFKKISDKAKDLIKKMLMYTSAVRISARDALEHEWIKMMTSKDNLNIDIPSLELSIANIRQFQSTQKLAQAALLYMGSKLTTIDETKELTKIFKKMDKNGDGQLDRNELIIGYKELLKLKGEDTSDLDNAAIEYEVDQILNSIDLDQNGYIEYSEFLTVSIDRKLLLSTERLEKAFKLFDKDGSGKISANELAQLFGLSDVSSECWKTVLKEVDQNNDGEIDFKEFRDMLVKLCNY

For the compound `COc1ccc(C2c3ccccc3-c3nc(N)nc(N)c3C2C)cc1` (centres undefined), the growth inhibition in assay [1] is 0%; in assay [3] it was 97% (active). Also, the inhibition (as a rule, the drop in the measured response relative to a control, in per cent) in assay [2] was 3%. Besides, the outcome in assay [4], in assay [5], in assay [6] and in assay [7] was inactive.

In the case of `COc1ccc(-c2ccc(NC(=O)c3cccc(Cl)c3)cc2)cc1CN1CCCN(C)CC1`, the growth inhibition in assay [1] is 50% (active); in assay [3], 95% (active). Also, the inhibition in assay [8] is 48%; in assay [2], 8%. In addition, the outcome in assay [4], in assay [5], in assay [6] and in assay [7] was inactive.

On to `Nc1ncc(-c2ccc(Br)cc2)c(N)n1`, for which the values for the growth inhibition in assay [1] and in assay [3] were 0% and 89% (active), respectively. Further, the inhibition in assay [2] was 0%. Besides, the result in assay [4], in assay [5], in assay [6] and in assay [7] was inactive.

With `Fc1ccc(Nc2n[nH]c(CNC3CCN(Cc4ccc(Cl)c(Cl)c4)CC3)n2)cc1`, the growth inhibition in assay [1] was 36%; in assay [3], 101% (active). Also, the inhibition in assay [8] was 18%; in assay [2], 5%. The outcome in assay [4], in assay [5], in assay [6] and in assay [7] was inactive.

For the compound `CCCC1N=C(N)N=C(N)N1c1ccc(CC)cc1` (centres undefined), the figures for the growth inhibition in assay [1] and in assay [3] were 4% and 94% (active), respectively. Moreover, the results for the inhibition in assay [8] and in assay [2] were 11% and 1%, respectively. The result in assay [4], in assay [5], in assay [6] and in assay [7] was inactive.

As to `COc1cc(CCNC(=O)Cc2ccc3ccccc3c2)ccc1OCc1ccccc1`, the growth inhibition in assay [1] is 61% (active); in assay [3] it was 93% (active). Moreover, the inhibition in assay [2] is 2%. The outcome in assay [4], in assay [5], in assay [6] and in assay [7] was inactive.

Turning to `Oc1ccc2c(CNC3CCCCC3)c(O)ccc2c1CNC1CCCCC1`, the growth inhibition in assay [1] and in assay [3] was 101% (active) throughout. Further, the inhibition in assay [2] is -4%. For the same compound, the outcome in assay [4], in assay [5], in assay [6] and in assay [7] was inactive.

Consider `Cc1cc(OCCCN2CCC(NS(=O)(=O)c3ccc(C(F)(F)F)cc3)CC2)c2ccccc2n1`, for which the growth inhibition in assay [1] is 24%; in assay [3], 95% (active). In addition, the inhibition in assay [8] was 12%; in assay [2], 1%. The result in assay [4], in assay [5], in assay [6] and in assay [7] was inactive.

For the compound `Cc1nc(-c2ccc(-c3ccc(NC(=O)Nc4ccc(I)c(OCCN(C)C)c4)cc3)c(C)c2)no1`, the growth inhibition in assay [1] was 92% (active); in assay [3], 101% (active). For the same compound, the inhibition was 47% in assay [8] and 2% in assay [2]. Besides, the result in assay [4], in assay [5], in assay [6] and in assay [7] was inactive.

Turning to `Nc1ncc(-c2ccc(F)c(Cl)c2)c(N)n1`, the growth inhibition is -2% in assay [1] and 83% (active) in assay [3]. Moreover, in assay [2], the inhibition was 5%. Moreover, the result in assay [4], in assay [5], in assay [6] and in assay [7] was inactive.

Take `CC(C)n1c(C(C)(C)C)cc2c3c(N)nc(N)nc3ccc21`: the values for the growth inhibition in assay [1] and in assay [3] were 99% (active) and 100% (active), respectively. For the same compound, the inhibition in assay [2] was -3%. Further, the outcome in assay [4], in assay [5], in assay [6] and in assay [7] was inactive.

`COC(=O)Cn1c(C2CCN(CC3CCC(NC(=O)/C=C/c4ccc(Cl)c(Cl)c4)CC3)CC2)nc2ccccc21` (centres undefined): the growth inhibition is 17% in assay [1] and 95% (active) in assay [3]. The inhibition in assay [8] is 12%; in assay [2], 4%. The outcome in assay [4], in assay [5], in assay [6] and in assay [7] was inactive.

In the case of `CC(=NNC(=S)NCCc1ccccn1)c1ccccn1`, the growth inhibition in assay [1] is 95% (active); in assay [3], 100% (active). For the same compound, the inhibition in assay [2] was -3%. Besides, the result in assay [4], in assay [5], in assay [6] and in assay [7] was inactive.

As for `CCN(Cc1cccc2ccccc12)c1ccc2nc(N)nc(N)c2c1`, the growth inhibition in assay [1] and in assay [3] was 100% (active) each time. Further, the inhibition in assay [2] is 3%. Further, the result in assay [4], in assay [5], in assay [6] and in assay [7] was inactive.

Regarding `CCCCCOc1c(CCC)cc(Cc2cnc(N)nc2N)cc1CCC`, the growth inhibition in assay [1] is -3%; in assay [3], 94% (active). For the same compound, the inhibition in assay [8] is 58% (active); in assay [2], -2%. The outcome in assay [4], in assay [5], in assay [6] and in assay [7] was inactive.

`CC(=NNc1nc2ccccc2s1)c1ccccn1`: the figures for the growth inhibition in assay [1] and in assay [3] were 47% and 88% (active), respectively. Further, the inhibition in assay [2] is -2%. Further, the outcome in assay [4], in assay [5], in assay [6] and in assay [7] was inactive.

For the compound `CC(C)C(C(=O)n1cc2c(ccc3nc(N)nc(N)c32)n1)C(C)C`, the results for the growth inhibition in assay [1] and in assay [3] were 49% and 98% (active), respectively. For the same compound, the results for the inhibition in assay [8] and in assay [2] were 58% (active) and -6%, respectively. Further, the result in assay [4], in assay [5], in assay [6] and in assay [7] was inactive.

Consider `Nc1nc(N)c2c(Sc3ccccc3)cccc2n1`, for which the values for the growth inhibition in assay [1] and in assay [3] were 0% and 97% (active), respectively. Further, the inhibition in assay [2] is -5%. Further, the result in assay [4], in assay [5], in assay [6] and in assay [7] was inactive.

As for `Cc1cccc(C)c1NC1=NC(=S)N(c2cccc(Cl)c2)C12CCC(C(C)(C)C)CC2` (centres undefined), the growth inhibition in assay [1] is 53% (active); in assay [3], 87% (active). Further, the results for the inhibition in assay [8] and in assay [2] were 4% and -14%, respectively. Also, the result in assay [4], in assay [5], in assay [6] and in assay [7] was inactive.

Consider `CCc1cn(C)c2c(N3CCCC3=O)cc(C(=O)N[C@@H](Cc3ccccc3)[C@H](O)CNC(C)(C)c3cccc(OC)c3)cc12`, for which the growth inhibition in assay [1] is 99% (active); in assay [3], 95% (active). Further, the inhibition is 9% in assay [8] and -1% in assay [2]. Moreover, the outcome in assay [4], in assay [5], in assay [6] and in assay [7] was inactive.

In the case of `CCCCc1cc(Cc2cnc(N)nc2N)cc(OC)c1OC`, the growth inhibition in assay [1] is -1%; in assay [3] it was 86% (active). Further, the inhibition in assay [2] was 3%. The outcome in assay [4], in assay [5], in assay [6] and in assay [7] was inactive.

As for `Cc1nc(N)nc(N)c1-c1cc(Cl)c(Cl)c(Cl)c1`, the growth inhibition was 0% in assay [1] and 97% (active) in assay [3]. Also, the inhibition in assay [2] was 2%. For the same compound, the outcome in assay [4], in assay [5], in assay [6] and in assay [7] was inactive.

Values taken from PubChem BioAssay.
